CCHFV vOTU inh = CCHFV vOTU protease inhibitors, primary screen, biochemical, Pep-AMC substrate, fluorescence; Crimean-Congo hemorrhagic fever virus L polyprotein viral ovarian tumor (vOTU) protease …; inhibition, % at 11.5 µM; 0.55% of 370,000 active; AID 651958, 2012; in the data active means inhibition above about 30%; further: 0% = vehicle wells with enzyme and 100% = no enzyme wells
PrP UTR inh = inhibition of PrP 5' UTR reporter expression; cell-based PrP 5' UTR mRNA reporter, plate reader; inhibition, % (concentration not given with the values); 0.35% of 340,000 active; in the data active means inhibition above about 52%; further: 0 = median of the neutral control wells
PrPC TRFRET = inhibitors of human cell surface prion protein PrPC, primary screen, cell-based, TR-FRET. TR-FRET read-out. AID 720596, 2013. 0.43% of 370,000 active. inhibition, % at 13.8 µM. Major prion protein (Homo sapiens), P04156; in the data active means inhibition above about 24%; further: 0% = median of the test wells and 100% = reference compound wells
3CLpro inhibitor = SARS-CoV 3CLpro protease inhibitors, primary screen, biochemical, quenched FRET; Replicase polyprotein 1ab (Severe acute respiratory syndrome coronavirus), P0C6X7; recombinant SARS-CoV 3CLpro, quenched FRET peptide cleavage; inhibition, % at 6 µM; 0.14% of 290,000 active; in the data active means inhibition above about 12%
PrPC TRFRET cf = confirmation of inhibitors of cell surface human prion protein, confirmation, cell-based, TR-FRET | shares compounds with PrPC TRFRET | cell surface PrPC level | inhibition, % at 13.8 µM | 65% of 1,500 active | AID 743200, 2013; in the data active means inhibition above about 25%
LD9 cytotox = cytotoxicity in LD9 cells, cytotoxicity control for cell surface PrPc inhibitor project, cell-based, luminescence, high throughput | shares compounds with PrPC TRFRET | luminescence viability | inhibition, % at 13.8 µM | 29% of 1,500 active | AID 743201, 2013; in the data active means inhibition above about 9.5%
* hit, by the source's call; nt = not tested or not shown. Hits are enriched below; roughly 1.3% of the tested compounds scored in any of these assays.

SMILES	CCHFV vOTU inh	PrP UTR inh	PrPC TRFRET	3CLpro inhibitor	PrPC TRFRET cf	LD9 cytotox
Cc1ccc(NS(=O)(=O)c2cc(C(=O)NCc3ccccn3)ccc2Cl)cc1	-0.4	-29.0	39.8*	-0.4	35.4*	-5.8
CC1CCC(NC(=O)CNC(=O)Cc2cccc3ccccc23)CC1 (stereo unspecified)	15.0	-10.3	31.2*	-4.2	0.0	-5.5
OC[C@@H]1CN(Cc2ccc(Cl)cc2)C[C@H](n2cnc3c(NC4CCC4)ncnc32)O1	-1.1	nt	26.1*	nt	22.7	-6.2
Cc1ccc(NC(=O)C2CCCN(S(=O)(=O)c3ccc4[nH]c(=O)ccc4c3)C2)cc1C (stereo unspecified)	9.5	0.3	-5.8	-0.3	nt	nt
O=C(NC1CCCCCC1)c1cc2c(=O)n3ccccc3nc2s1	-144.2	-33.6	-15.9	-3.5	nt	nt
CCC(=O)N1CCc2cc(Br)cc(S(=O)(=O)N(C)c3ccc(OC)cc3OC)c21	14.3	-0.5	30.4*	1.8	6.3	-4.7
Cc1ccc(Cn2c(SCC(=O)N3CC(=O)Nc4ccccc43)nc3ccccc3c2=O)cc1	5.4	-34.5	29.4*	4.2	44.5*	-2.4
COc1ccc(NC(=O)CCSc2ccc3ccccc3n2)cc1	2.3	-15.9	55.9*	-3.5	74.6*	-2.0
CCCCCCCCn1c2c(c(=N)c3ccccc31)CCC2	20.4	-19.1	28.7*	-4.7	44.3*	38.2*
COc1ccc(C(=O)Nc2ccc(NC(=O)C3CCCCC3)nc2)cc1	0.1	-10.8	-1.9	-0.8	nt	nt
CCc1ccc(NC(=O)C(C)Sc2nc(-c3ccco3)c(C#N)c(=O)[nH]2)cc1 (stereo unspecified)	19.6	-1.5	27.9*	2.8	16.4	-9.0
COc1ccccc1CNc1nc(Nc2cccc(-c3cnco3)c2)c2sccc2n1	1.5	nt	25.4*	nt	33.2*	34.8*
Cc1ccc(N(CC(=O)NC(C)(C)C)C(=O)CCC(=O)Nc2nccs2)c(C)c1	-1.6	0.0	7.3	1.6	nt	nt
C=C1C(=O)O[C@@H]2C[C@@H](C)[C@@H]3C=CC(=O)[C@@]3(C)[C@@H](OC(C)=O)[C@H]12	7.8	nt	94.8*	nt	103.8*	34.3*
CC(=NNc1nc2ccccc2o1)c1cc2ccccc2cn1	6.5	16.8	27.3*	nt	32.3*	49.4*
COc1ccc(N(C)S(=O)(=O)c2cccc(C(=O)OC(C(=O)Nc3cc(C)cc(C)c3)c3ccccc3)c2)cc1 (stereo unspecified)	-5.8	-22.9	25.6*	-1.8	16.4	-2.0
CN1C(=O)C(C)(C)c2cc(S(=O)(=O)N3CCCC(C(=O)NCc4ccc(Cl)cc4)C3)ccc21 (stereo unspecified)	-0.5	-39.3	41.3*	-0.6	45.4*	-2.0
Fc1cccc2sc(Nc3nc4c(F)cccc4s3)nc12	1.9	-28.9	37.4*	8.0	69.6*	-4.5
Cc1cccc(NC(=O)CCC2CCN(C(=O)C3CC=CCC3)CC2)c1 (stereo unspecified)	1.2	-14.8	-2.0	2.4	nt	nt
COCCNC(=O)Cn1nc(C)c2ccccc2c1=O	0.4	-7.6	4.1	5.8	nt	nt
Cn1nc(C(F)(F)F)c(/C=N/OC(=O)c2ccccc2)c1SCc1ccc(Cl)cc1	-1.1	-26.6	-1.9	1.7	nt	nt
O=C(O)C(=Cc1ccccc1[N+](=O)[O-])c1ccc2c(c1)OCO2	-16.3	nt	27.3*	nt	0.2	-6.8
CC1Cc2[nH]c(=S)[nH]c(=O)c2C(c2ccc(C(C)C)cc2)O1 (stereo unspecified)	6.7	nt	-2.2	nt	nt	nt
CCCCn1nc(C(=O)Nc2cc(S(=O)(=O)N(C)C)ccc2C)c2ccccc2c1=O	-10.1	-7.3	5.7	-0.4	nt	nt
Cn1cccc1/C=N/NC(=O)Cc1ccccc1	-10.2	-24.9	-0.6	4.4	nt	nt
SMILES	CCHFV vOTU inh	PrP UTR inh	PrPC TRFRET	3CLpro inhibitor	PrPC TRFRET cf	LD9 cytotox
Cc1c(CC(=O)O)c(=O)oc2c(C)c3occ(-c4ccccc4)c3cc12	9.5	-16.8	28.2*	3.1	19.1	-1.6
COC(=O)c1ccc(NC(=O)CC2C(=O)N(c3ccc(C)cc3)C(=O)N2CC(C)C)cc1 (stereo unspecified)	-5.3	-1.6	3.3	-0.2	nt	nt
CCC1(C)Cc2ccccc2-c2[nH]c(=S)[nH]c(=O)c21 (stereo unspecified)	8.1	-18.5	89.8*	-0.7	120.1*	-8.1
Cn1c(N2CCCCC2)nc2c1c(=O)n(Cc1cccc(Br)c1)c(=O)n2C	nt	-15.6	nt	2.3	nt	nt
C=C1C(C)C2C(Cc3ccccc3)NC(=O)C23OC(=O)/C=C/C(O)CCCC(C)C/C=C/C3C1O (stereo unspecified)	-4.8	14.0	25.7*	nt	16.7	14.1*
Fc1ccc(NC(=S)N2CCOCC2)c(F)c1	8.6	-16.2	-4.3	3.4	nt	nt
NC(=O)CC(NC(=O)Cc1cccc2ccccc12)c1ccc(NCc2ccccc2)c([N+](=O)[O-])c1 (stereo unspecified)	8.6	-25.4	-11.7	nt	nt	nt
Cc1ccc(CNC(=O)c2ccc(S(=O)(=O)N3CCCC3)cc2)cc1	-3.9	nt	4.3	nt	nt	nt
Cc1cc(C)cc(NC(=O)C2CCCN2S(=O)(=O)c2ccc3c(c2)C(C)(C)C(=O)N3C)c1 (stereo unspecified)	0.5	-27.6	36.6*	-0.1	18.7	-3.7
N#CC(=C=[N-])C1=C(C#N)C(c2ccccc2F)C([n+]2ccccc2)C(O)(C2CC2)N1 (stereo unspecified)	-11.3	1.4	62.7*	1.0	22.1	-0.3
Cc1ccc(C(O)c2cccnc2)o1 (stereo unspecified)	-3.1	-15.5	1.5	-0.5	nt	nt
CS(=O)(=O)Nc1cccc(NC(=O)c2cccc3c(-c4cccc(C(N)=O)c4)coc23)c1	2.3	nt	5.6	nt	nt	nt
C=CCn1c(C#N)c(N)sc1=N	-0.4	6.5	-4.3	5.6	nt	nt
NC(=O)/C=C/C(=O)Nc1ccc(Cl)cc1	-5.2	-13.9	1.6	0.9	nt	nt
O=C(N/N=C/c1cccnc1)c1cccc(S(=O)(=O)Nc2cccc(Cl)c2)c1	11.0	3.2	-1.7	3.1	nt	nt
CC(C)(C)c1ccc(OCCC(=O)Nc2cccc(S(=O)(=O)N3CCOCC3)c2)cc1	15.7	-29.6	24.8*	5.6	15.9	-2.3
O=C1N(CC(=O)N2CCc3ccccc32)CCN1Cc1ccc(Cl)cc1	4.1	0.2	45.7*	8.9	2.0	-1.4
CC(C)C(C)NC(=O)CSc1ccc(S(=O)(=O)N2CCOCC2)cn1 (stereo unspecified)	-3.3	-17.0	5.3	nt	nt	nt
Cc1ccc(NC(=O)Nn2cnnc2)cc1	-4.3	-15.2	4.9	-4.3	nt	nt
Cc1ccc(OCc2cc(C(=O)N3CCCCCCC3)no2)cc1C	7.0	-38.6	-5.6	-3.9	nt	nt
